These results are taken from PubChem BioAssay.

Inconclusive results are not listed. For part of these data: Entries with a potency or affinity are not part of this list. Activity calls are given as the source filed them. Unless noted, the rule behind the calls is not given here.

A short description of experiment [1]: blockers of polyQ-driven CASP3 activation – cell-based (AID 1583). Conditions: polyglutamine-induced caspase-3 activation, cell assay; stronger effect = higher value;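 tested at 10 µM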.
A short description of experiment [2]: restoration of touch response, mutant HTT neurons – whole organism, C. elegans mechanosensory neurons, N-terminal huntingtin (AID 1599). Conditions: C. elegans polyQ-huntingtin mechanosensory neurons, stronger effect = higher value.
The nature of experiment [3]: glutamate transport activators, MN-1 cells, MN-1 cell line (AID 1612).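 Note: tested at 1 µM final; 0% = mean of DMSO vehicle wells on each plate; positive means more glutamate uptake than control and negative means less.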 Conditions: MN-1 motor neuron cells, stronger effect = higher value.
Experiment [4] in a line: 75Q-TubH aggregate inhibition, S. cerevisiae, yeast (AID 1616). The settings on record: S. cerevisiae 75Q-TubH polyglutamine aggregation suppression; stronger effect = higher value.
A short description of experiment [5]: compounds altering circadian rhythm period length – cell-based, LOPAC library, luminescence reporter (AID 2774).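 Note: values are relative to mean of DMSO wells on each plate.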 The settings on record: circadian reporter cells, at 7 µM, actives lie on both sides.
A short description of experiment [6]: compounds altering viability of human ES cells (AID 493140).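 Note: cells exposed to compounds for four days before counting.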 The settings on record: human embryonic stem cell survival screen; stronger effect = higher value.
Experiment [7] concerns Hepatitis C virus NS3 helicase. The experiment can be described thus: blockers of NS3h binding to ssDNA – biochemical, fluorescence polarization, LOPAC1280 library, primary screen (AID 687035; in the data active = inhibition above about 37%). The settings on record: Purified HCV NS3 helicase, Cy5-dT15 ssDNA binding fluorescence polarization; stronger effect = higher value; concentration not given here. A general note: In fluorescence polarisation assays a small probe gives low polarisation when free and higher when bound to something large.

The nature of experiment [8]: compounds altering Cy5-DNA-NS3h complex signal – biochemical, LOPAC1280, artefact control for HCV NS3 helicase inhibitor project (AID 687037). The settings on record: Cy5-DNA-NS3h complex fluorescence interference counterscreen. For orientation: A counterscreen serves to expose hits that act by an unwanted route or on another target.
Experiment [9] can be described thus: modulation of C. elegans fzo-1 (AID 1259413).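 Note: fzo-1 mutant C. elegans worms in liquid wells.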 Conditions: C. elegans fzo-1 modulator screen, mean read-out; stronger effect = higher value.
For experiment [10], the system named is Aerobactin synthetase IucA (Klebsiella pneumoniae, hypervirulent). The experiment can be described thus: biochemical IucA inhibition screen of LOPAC library by absorbance (AID 1346212).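 Note: 100% = no compound wells and 0% = no enzyme wells.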 The settings on record: IucA enzyme assay, absorbance (OD) readout; stronger effect = lower value;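 tested at 8 µM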.
Another experiment deals with F380Y. The experiment can be described thus: BK channel mutant inhibitors and activators – cell-based, U2OS BacMam, thallium flux, beta subunits, selectivity assay, profiling panel (AID 1259406;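 active = thallium flux through the channel raised or lowered by more than 3 SD from vehicle-only wells, actives on both sides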;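 note: initial slope of Thallos dye fluorescence rise after thallium is added; log ratio against the mean of 0.3% DMSO vehicle wells on the same plate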). The settings on record: U2OS BacMam BK variants, at 30 µM.
A further experiment deals with F380Y/beta1. Described as above. Conditions: U2OS BacMam BK variants, at 30 µM.
In a further experiment the test system is F380Y/beta2Delta. Described as above. Conditions: U2OS BacMam BK variants, at 30 µM.
The next experiment has as its system R275C. The experiment is described as above. Conditions: U2OS BacMam BK variants, at 30 µM.
In another experiment the test system is R275C/beta1. Described as above. The settings on record: U2OS BacMam BK variants, at 30 µM.
The next experiment has as its system R275C/beta2Delta. Described as above. Conditions: U2OS BacMam BK variants, at 30 µM.
The next experiment has as its system R275C/Slo1WT/beta2. The experiment is described as above. The settings on record: U2OS BacMam BK variants, at 30 µM.
For experiment [11], the target named is ATP-dependent translocase ABCB1 (Homo sapiens) (UniProt P08183). As to the kind of experiment: P-glycoprotein substrate transport blockade – cell-based (AID 377; in the data active = fluorescence slope change above about 50%). The settings on record: MDR1-expressing cells, fluorescent substrate accumulation slope; stronger effect = higher value; concentration not given here.
ATP-dependent translocase ABCB1 (Homo sapiens), sequence (P08183 whole entry, looked up): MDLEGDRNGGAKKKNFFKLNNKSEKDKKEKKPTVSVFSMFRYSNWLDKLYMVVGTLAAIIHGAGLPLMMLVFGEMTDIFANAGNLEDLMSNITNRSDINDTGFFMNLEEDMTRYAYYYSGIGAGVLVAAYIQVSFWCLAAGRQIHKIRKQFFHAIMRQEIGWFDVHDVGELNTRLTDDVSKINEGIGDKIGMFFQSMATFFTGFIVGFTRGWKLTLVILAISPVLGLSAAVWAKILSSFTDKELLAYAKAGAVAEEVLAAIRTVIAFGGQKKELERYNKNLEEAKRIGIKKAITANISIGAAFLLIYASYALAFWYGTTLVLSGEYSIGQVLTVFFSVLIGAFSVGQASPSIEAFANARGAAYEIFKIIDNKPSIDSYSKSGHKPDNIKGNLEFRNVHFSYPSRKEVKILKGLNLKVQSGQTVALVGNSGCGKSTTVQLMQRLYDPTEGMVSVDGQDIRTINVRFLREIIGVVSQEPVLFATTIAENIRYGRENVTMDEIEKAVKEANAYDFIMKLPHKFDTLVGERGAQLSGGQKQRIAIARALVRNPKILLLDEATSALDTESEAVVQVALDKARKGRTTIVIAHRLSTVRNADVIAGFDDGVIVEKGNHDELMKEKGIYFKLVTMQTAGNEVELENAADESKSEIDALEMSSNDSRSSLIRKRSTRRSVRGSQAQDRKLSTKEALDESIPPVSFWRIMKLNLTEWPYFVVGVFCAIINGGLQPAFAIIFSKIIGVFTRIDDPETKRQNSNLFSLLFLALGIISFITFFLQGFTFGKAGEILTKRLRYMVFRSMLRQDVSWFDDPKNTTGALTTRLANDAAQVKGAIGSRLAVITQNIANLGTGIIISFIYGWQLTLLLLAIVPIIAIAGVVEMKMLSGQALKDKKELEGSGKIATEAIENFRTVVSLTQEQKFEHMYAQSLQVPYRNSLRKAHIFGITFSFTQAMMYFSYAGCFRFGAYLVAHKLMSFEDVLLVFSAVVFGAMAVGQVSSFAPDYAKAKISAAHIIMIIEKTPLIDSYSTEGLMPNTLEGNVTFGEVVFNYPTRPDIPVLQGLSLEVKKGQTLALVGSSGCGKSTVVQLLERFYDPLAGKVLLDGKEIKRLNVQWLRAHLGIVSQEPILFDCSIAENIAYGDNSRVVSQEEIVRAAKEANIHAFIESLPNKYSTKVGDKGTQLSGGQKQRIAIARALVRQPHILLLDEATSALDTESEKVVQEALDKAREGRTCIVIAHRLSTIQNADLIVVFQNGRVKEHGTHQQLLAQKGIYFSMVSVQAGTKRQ
Experiment [12] in a line: GFP-Q80 aggregate reduction, neuronal-like cells, cell-based, NGF-treated PC12, GFPQ80 (AID 1614).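 Note: lower means fewer inclusions and 0 means no inclusions at all.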 The settings on record: PC12 NGF-treated GFP-polyQ80 inclusion reduction.
Experiment [13] in a line: blockers of cellular phospholipid synthesis – cell-based, LOPAC library, screen 4, primary screen (AID 1347384). Conditions: animal cells, phospholipid biosynthesis inhibition screen; at 10 µM.

On to `O=C(O)CCCc1ccc(N(CCCl)CCCl)cc1`, for which the inhibition – broadly, the change of the read-out against control, counted positive when it falls – was 25.6% in [1] and -3% (inactive) in experiment [7]. This compound also had a rescue above control in experiment [2] of -3.71. In addition, the glutamate uptake change in experiment [3] is -0.49%. This compound also had an aggregation suppression score in experiment [4] of 0.0151. Besides, the period change in experiment [5] is -0.09 h (inactive). Further, the survival in [6] was 4.5 (inactive). The fluorescence ratio (interference) in experiment [8] was 1 (inactive). Also, the mean signal in experiment [9] was 236 (inactive). For the same compound, the remaining activity – broadly, the signal under treatment as a percentage of the control signal – in experiment [10] is 115% (inactive). Also, the log fold change Tl+ flux with F380Y was -0.0169 (inactive); with F380Y/beta1, 0.0024 (inactive); in the experiment with F380Y/beta2Delta, 0.0059 (inactive); with R275C it was -0.0229 (inactive); in the experiment with R275C/beta1, -0.022 (inactive); in the experiment with R275C/beta2Delta, 0.041 (inactive). For the same compound, in the experiment on R275C/Slo1WT/beta2, the log fold change Tl+ flux was 0.0346 (inactive).
In the case of `C=C(C)[C@H]1Cc2c(ccc3c2O[C@@H]2COc4cc(OC)c(OC)cc4[C@@H]2C3=O)O1`, the fluorescence slope change in experiment [11] was 63.7% (active). Also, the results for the inhibition in experiment [1] and in experiment [7] were 5.88% and -1% (inactive), respectively. In addition, the rescue above control in experiment [2] came to 0. For the same compound, the glutamate uptake change in experiment [3] was -44.7%. The inclusion score in [12] stood at 2. The aggregation suppression score in experiment [4] was 0.895. In addition, the period change in [5] was -1.31 h (inactive). Moreover, in [8], the fluorescence ratio (interference) was 1 (inactive). Also, in experiment [10], the remaining activity is 78.1% (inactive). The call in [13] was inactive.
Turning to `CC(Cc1ccc(O)cc1)NCC(O)c1cc(O)cc(O)c1` (stereo unspecified), the fluorescence slope change in [11] was 108% (active). The inhibition in experiment [1] is 7.8%; in experiment [7], -3% (inactive). The rescue above control in [2] was 3.16. Moreover, the glutamate uptake change in [3] turned out to be 0.39%. This compound also came in with an inclusion score in experiment [12] of 2. In [4], this compound gave an aggregation suppression score of 1.23. The period change in experiment [5] is 0.005 h (inactive). In addition, the survival in experiment [6] was 36.6 (inactive). In experiment [8], the fluorescence ratio (interference) is 1 (inactive). In addition, in experiment [10], the remaining activity is 91.6% (inactive). Further, the compound was classed as inactive in experiment [13].
Regarding `NCCc1ccc(O)cc1`, the inhibition in [1] was -15.4%; in experiment [7], -3% (inactive). This compound also yielded a rescue above control in experiment [2] of -11.7. For the same compound, in [3], the glutamate uptake change was -2.56%. The inclusion score in [12] was determined as 2. The aggregation suppression score in [4] is 1.19. The period change in experiment [5] was 0.035 h (inactive). Also, in experiment [8], the fluorescence ratio (interference) was 1 (inactive). Further, the remaining activity in experiment [10] is 98.4% (inactive). The outcome in experiment [13] was inactive.
In the case of `CN1C(=O)CCS(=O)(=O)C1c1ccc(Cl)cc1` (stereo unspecified), the fluorescence slope change in experiment [11] is 29.1% (inactive). In addition, the inhibition is 11.3% in [1] and 0% (inactive) in [7]. In addition, the rescue above control in [2] came out at 10. Further, in experiment [3], the glutamate uptake change was determined as 3.58%. Moreover, the inclusion score in experiment [12] came out at 2. In experiment [4], this compound registered an aggregation suppression score of 1.17. In [5], the period change was 0.08 h (inactive). Further, in experiment [6], the survival is 8 (inactive). The fluorescence ratio (interference) in [8] is 1 (inactive). Moreover, the remaining activity in [10] is 93.8% (inactive). Also, the compound was called inactive in [13].
Regarding `CN(C)[C@@H]1C(=O)C(C(N)=O)=C(O)[C@@]2(O)C(=O)C3=C(O)c4c(O)cccc4[C@@](C)(O)[C@H]3C[C@@H]12`, the fluorescence slope change in experiment [11] is 76.3% (active). The inhibition in experiment [1] came out at 61.6%. Further, the rescue above control in experiment [2] was -1.89. Moreover, the glutamate uptake change in experiment [3] was 10.7%. Also, the inclusion score in [12] was 0. For the same compound, in experiment [4], the aggregation suppression score stood at 0.769. The survival in [6] was 22.6 (inactive). The mean signal in experiment [9] was 244 (inactive).
As to `O=C(CCCN1CCC2(CC1)C(=O)NCN2c1ccccc1)c1ccc(F)cc1`, the fluorescence slope change in experiment [11] is 202% (active). Also, the inhibition in [1] was -14.9%. Further, in experiment [2], the rescue above control came to 4.9. For the same compound, in experiment [3], the glutamate uptake change is -22.8%. The compound also came in with an inclusion score in experiment [12] of 2. Further, the aggregation suppression score in experiment [4] is 1.1. Besides, the period change in experiment [5] is 0.035 h (inactive). Besides, the survival in [6] was 7.92 (inactive). In experiment [8], the fluorescence ratio (interference) is 1 (inactive). The remaining activity in experiment [10] was 121% (inactive). Besides, the call in experiment [13] was inactive.
